# Source: PubChem BioAssay AID463173 (ICCB-Longwood Screening Facility, Harvard Medical School, 2010)
# About 4,300 (8.3%) of roughly 52,000 compounds were called active. Rule as the data show it: active = survival mostly below about 52% (no sharp cut-off); inactive = mostly above about 56%. The entries come from a sample that favours actives as a whole.
# System: DeltatarO mutant
# Test: growth inhibition of S. aureus wild type versus tarO mutant, primary screen, teichoic acid synthesis inhibitors, RN4220, OD600 (AID 463173)
# Settings: OD600, 18 h, hits give low values, screened at 18.75 µg/mL (by protocol)
row,SMILES,survival
1,CCN(Cc1ccccc1)S(=O)(=O)c1ccc(F)c(C(=O)Nc2ccc(C(C)C)cc2)c1,101% (inactive)
2,CSc1ccc(CNC(=O)Cn2c(-c3cccs3)cc3cc(F)ccc32)cc1,101% (inactive)
3,Cc1ccc(-c2cc3c(N4CCN(c5cc(C)ccc5C)CC4)nccn3n2)cc1,68% (inactive)
4,O=C(Nc1ccc(NC(=O)C2CC2)nc1)c1cccc(F)c1,77% (inactive)
5,Cc1ncc(CO)c2c1Oc1nc(-c3ccccc3)nc(SCC(=O)N3CCCCC3)c1C2,85% (inactive)
6,COc1ccc(Nc2cc(C(=O)NCc3ccccc3)c3ccccc3n2)cc1,97% (inactive)
7,CC1CCN(S(=O)(=O)c2ccc3c(ccc(=O)n3CC(=O)NCc3ccccc3)c2)CC1,49% (inactive)
8,O=C(NCCC1=CCCCC1)c1ccc2c(c1)sc1nc(-c3ccc(F)cc3)cn12,63% (inactive)
9,CC(C)Cn1c(SCc2cccc(F)c2)nc2ccsc2c1=O,74% (inactive)
10,C=C(C)CSc1nc2sc3c(c2c(=O)n1-c1ccccc1)CCC(C)C3 (stereo unspecified),84% (inactive)
11,COc1ccc(OC)c(CCNC(=O)C2CCN(c3ncnc4c3nc3n4CCCCC3)CC2)c1,80% (inactive)
12,COc1ccccc1N1CCN(S(=O)(=O)c2ccc(-c3ccno3)cc2OC)CC1,86% (inactive)
13,O=C(Cn1c(SCc2ccccc2F)nc2ccncc21)Nc1ccccc1C(F)(F)F,66% (inactive)
14,COc1ccc(-c2nc3ccccc3o2)cc1NC(=O)c1cc([N+](=O)[O-])ccc1N1CCOCC1,44% (active)
15,COc1ccc(-c2nsc(NC(=O)COc3ccccc3OC)n2)cc1,61% (inactive)
16,COc1ccc(/C=C/C(=O)Nc2ccc(Cl)c(Cl)c2)cc1,66% (inactive)
17,O=C(O)CN1C(=O)/C(=c2\sc3nc4ccccc4n3c2=O)c2ccccc21,81% (inactive)
18,CC1CCc2onc(C(=O)N3CCN(c4cccc(C(F)(F)F)c4)CC3)c2C1 (stereo unspecified),37% (active)
19,CS(=O)(=O)N1CCC(c2nc3c(nnn3Cc3ccc(F)cc3)c(=O)[nH]2)CC1,102% (inactive)
20,CCOC(=O)c1ccc(CN(Cc2ccc(F)cc2)S(=O)(=O)c2ccc(F)cc2)cc1,87% (inactive)
21,Cc1ccc(-n2cc(C(=O)Oc3cccc(C)c3)c3ccccc3c2=O)cc1,69% (inactive)

row,SMILES,survival
1,COc1ccccc1NC(=O)c1ccccc1NC(=O)c1ccccc1,20% (active)
2,CCc1nn2c(=O)c(S(=O)(=O)Nc3cccc(F)c3)c(C)nc2s1,70% (inactive)
3,O=C(NCCCc1ccccc1)C1CCN(C(=O)N2CCOc3ccc(Cl)cc32)CC1,46% (active)
4,O=c1[nH]ncc(NCCc2ccccc2)c1Cl,101% (inactive)
5,CC(C)CC(C(=O)NCC1CCN(Cc2ccc(F)cc2)CC1)N1Cc2ccccc2C1=O (stereo unspecified),94% (inactive)
6,CCOc1ccc(/C=C/c2nc3ccccc3n2S(=O)(=O)c2ccc(Br)cc2)cc1,59% (inactive)
7,Cc1ccc(CNC(=O)c2c(C)oc3ncnc(N4CCOCC4)c23)cc1,17% (active)
8,CC1CCc2onc(C(=O)Nc3ccc(Cl)cc3)c2C1 (stereo unspecified),75% (inactive)
9,CCOC(=O)c1cc(-c2ccccc2)n(-c2cccc(C(=O)Nc3cccc(C(C)=O)c3)c2)c1C,89% (inactive)
10,CCOc1ccc(CNC(=O)c2ccc3c(c2)sc2nc(-c4ccccc4)cn23)cc1,74% (inactive)
11,Cc1cccc(C)c1Nc1c(-c2ccc(Cl)s2)nc2ncccn12,103% (inactive)
12,Cc1cc(-c2ccc(S(=O)(=O)N3CCN(c4ccc(Cl)cc4)CC3)s2)on1,124% (inactive)
13,CC(C)Oc1ccc(NC(=O)c2cc3ccccc3o2)cc1,40% (active)
14,Cc1ccc(C)c(N2CCN(C(=O)c3ccc4c(c3)c(C)c(C)n4C)CC2)c1,73% (inactive)
15,O=C(Nc1ccc(C(F)(F)F)cc1)C(Cc1ccccc1)n1cccc1 (stereo unspecified),-4% (active)
16,COc1cccc(C(=O)Nc2ccc(C(=O)OCc3cc(=O)n4nc(C5CC5)sc4n3)cc2)c1,79% (inactive)
17,COc1ccc(CNc2ccc3cc(S(=O)(=O)N4CCCCC4)ccc3n2)cc1,79% (inactive)
18,COc1cc(C)ccc1OCCSc1nnc(-c2cccs2)o1,40% (active)
19,CCn1cc(S(=O)(=O)c2ccccc2)c(=O)c2cc(F)c(N3CCCC3)cc21,107% (inactive)
20,O=C(NCCc1ccccc1)c1ccc(Cn2c(=O)c3cccn3c3cccnc32)cc1,51% (inactive)
21,COC(=O)CSc1nc(-c2ccc(F)cc2)cc(C(F)(F)F)n1,126% (inactive)

row,SMILES,survival
1,CN(C)c1cc2c(cc1NC(=O)c1ccc(F)cc1)n(C)c(=O)n2C,104% (inactive)
2,COc1ccc(OC)c(-c2cc(C(=O)Nc3ccc(C)c(C)c3)no2)c1,-1% (active)
3,CCC(C(=O)Nc1cc(C)ccc1C)n1c(=O)c(C(F)(F)F)nc2ccccc21 (stereo unspecified),102% (inactive)
4,Cc1ccc(S(=O)(=O)C2(C(=O)Nc3ccc(C)c(Cl)c3)CC2)cc1,21% (inactive)
5,COc1ccc(-c2noc(CN(C(C)C)S(=O)(=O)c3ccc(Br)cc3)n2)cc1,44% (active)
6,CCOC(=O)c1ccc(N2C(=O)c3n[nH]c(-c4cccs4)c3C2c2ccc(OC)cc2OC)cc1 (stereo unspecified),76% (inactive)
7,CC1(C)CC(=O)c2cc(C(=O)Nc3ccc(Br)cc3)c(=O)n(-c3ccc(Cl)cc3)c2C1,42% (active)
8,CCOC(=O)c1ccc(NC(=O)CSc2nc3ccccc3c(=O)n2CCNC(C)=O)cc1,91% (inactive)
9,O=C(NC1CCCCC1)c1ccc(Cn2c(SCc3cccc(F)c3)nc3cccnc32)cc1,81% (inactive)
10,CCOc1ccc(NC(=O)c2ccc(NC(=O)N3CCSc4ncccc43)cc2)cc1,76% (inactive)
11,Cc1ccc(C)c(OCc2nc3ccccc3n2C)c1,59% (inactive)
12,COc1ccccc1NC(=O)c1oc2ccccc2c1NC(=O)c1c(F)cccc1F,51% (inactive)
13,CCN1CCN(c2ncc3c(n2)CCN(Cc2cc(Br)cs2)C3)CC1,6% (active)
14,COc1ccc(N(C(=O)c2ccc(C)cc2)S(=O)(=O)c2ccc(Cl)cc2)cc1,76% (inactive)
15,O=C(NCc1cccc(Cl)c1)c1ccc2c(Cl)c3c(nc2c1)CCCC3,48% (inactive)
16,O=c1sc2ccccc2n1CCCOc1ccccc1,105% (inactive)
17,Cc1ccc(C)c(Cn2c(=O)n(Cc3ccccc3)c(=O)c3c2c2cc(C)ccc2n3C)c1,78% (inactive)
18,COC(=O)c1ccc2c(=O)n(CCCCCC(=O)NCc3ccc(OC)cc3)c(=O)[nH]c2c1,71% (inactive)
19,N#Cc1ccccc1NC(=O)CC1Nc2ccccc2NC1=O (stereo unspecified),98% (inactive)
